The assay addresses T1, Methionyl-tRNA synthetase, putative (Leishmania donovani (strain BPK282A1)) (UniProt E9BF75).
T1 sequence (whole entry): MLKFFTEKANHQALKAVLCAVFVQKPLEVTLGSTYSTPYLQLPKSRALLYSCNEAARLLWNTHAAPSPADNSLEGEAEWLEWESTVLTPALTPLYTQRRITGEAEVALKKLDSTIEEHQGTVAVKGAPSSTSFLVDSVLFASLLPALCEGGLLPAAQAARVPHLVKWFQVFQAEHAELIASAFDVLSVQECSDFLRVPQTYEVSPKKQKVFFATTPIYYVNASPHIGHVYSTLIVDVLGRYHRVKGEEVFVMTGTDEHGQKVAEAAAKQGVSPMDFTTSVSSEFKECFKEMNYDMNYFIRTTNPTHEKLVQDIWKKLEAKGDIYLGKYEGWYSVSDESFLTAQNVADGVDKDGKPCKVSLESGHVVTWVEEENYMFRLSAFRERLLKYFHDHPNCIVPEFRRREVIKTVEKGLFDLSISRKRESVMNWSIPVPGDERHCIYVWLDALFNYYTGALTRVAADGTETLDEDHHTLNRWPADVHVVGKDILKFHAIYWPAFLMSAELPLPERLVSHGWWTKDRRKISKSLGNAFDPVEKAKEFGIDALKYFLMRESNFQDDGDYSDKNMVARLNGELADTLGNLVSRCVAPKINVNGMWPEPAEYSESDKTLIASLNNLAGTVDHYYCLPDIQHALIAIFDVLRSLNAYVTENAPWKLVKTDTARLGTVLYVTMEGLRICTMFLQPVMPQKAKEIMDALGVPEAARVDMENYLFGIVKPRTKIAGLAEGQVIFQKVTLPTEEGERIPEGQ
Nature of the assay: Leishmania donovani Methionine tRNA synthetase (LdMetRS):v7. Dose response assay. The format is functional. Set-up: conc 80 nM, time 150 minutes.

Bounds are passed on as bounds.

For the compound `CS(=O)(=O)N1CCN(c2ccc3ccc(C(=O)NCCN4CCS(=O)(=O)CC4)cn23)CC1`, the PXC50 runs as follows: (BOTTOM 1.003127248, HILLSLOPE 2.200420441, MAX_EFFECT 73.49177331, TOP 74.60069177) 4.88; (BOTTOM 1.050104582, HILLSLOPE 2.645513549, MAX_EFFECT 70.81339713, TOP 67.22785398) 4.94.

Take `Cc1nc(NCC(=O)O)c2c3c(sc2n1)CCC3`: the PXC50 is, setting by setting: (MAX_EFFECT 4.834605598) less than 4; (MAX_EFFECT 5.289672544) less than 4.

As to `Cc1sc2nc(CN3CCOCC3)nc(NCCO)c2c1C`, the PXC50 is less than 4 (MAX_EFFECT 7.650273224) and less than 4 (MAX_EFFECT 8.021390374).

As for `COCCNc1nc(-c2cccnc2)nc2sc3c(c12)CCCC3`, the PXC50 was less than 4 (MAX_EFFECT 11.84210526) and less than 4 (MAX_EFFECT 12.5).

With `CCNc1nc(CC)nc2sc(CC)cc12`, the PXC50 was less than 4 (MAX_EFFECT 7.537688442) and less than 4 (MAX_EFFECT 11.05651106).

For the compound `Cc1nc(N[C@@H](CC(C)C)C(=O)O)c2c3c(sc2n1)CCCC3`, the PXC50 is less than 4 (MAX_EFFECT 23.93617021) and less than 4 (MAX_EFFECT 24.87046632).

In the case of `Nc1nc(CSc2ccccn2)nc2sc3c(c12)CCCCC3`, the PXC50 (MAX_EFFECT 34.13333333) is less than 4 and the PXC50 (MAX_EFFECT 39.15343915) is less than 4.

`Fc1cccc(OCc2cnc[nH]2)c1Oc1ccc(Cl)cc1` gave a PXC50 (MAX_EFFECT 12.57995736) of less than 4 and a PXC50 (MAX_EFFECT 14.69979296) of less than 4.

Turning to `O=C(C1CCC1)N1CCC(c2ncc3c(n2)CCNC3)CC1`, the PXC50 is, setting by setting: (MAX_EFFECT 30.83900227) less than 4; (MAX_EFFECT 33.27102804) less than 4.

As to `COc1ccc(-c2cc(C(F)(F)F)nc(N3CCN(C)CC3)n2)cc1`, the PXC50 is, setting by setting: (MAX_EFFECT 16.41414141) less than 4; (MAX_EFFECT 20.40816327) less than 4.

For the compound `Nc1noc2ccc(-c3cnc4ccc(NCCn5cccn5)nn34)cc12`, the PXC50 by setting is: (MAX_EFFECT 13.59649123) less than 4; (MAX_EFFECT 13.74045802) less than 4.

As for `COCCN1CCN(c2ccc3ccc(C(=O)NC4CC4)cn23)CC1`, the PXC50 by setting is: (MAX_EFFECT 43.53741497) less than 4; (MAX_EFFECT 48.22429907) less than 4.

`CCOC(=O)N1CCN(c2nc(CCN)nc3sc(C)c(C)c23)CC1` registered a PXC50 (BOTTOM 0.0282, HILLSLOPE 1.091908383, MAX_EFFECT 72.32375979, TOP 100.0) of 4.33 and a PXC50 (BOTTOM 1.098813228, HILLSLOPE 1.170601195, MAX_EFFECT 79.37336815, TOP 100.0) of 4.4.

With `CS(=O)(=O)N1CCN(c2ccc3c(F)cc(C(=O)NC4CCCC4)cn23)CC1`, the PXC50 was less than 4 (MAX_EFFECT 12.5) and less than 4 (MAX_EFFECT 15.35087719).

With `CCCC(=O)N1CCC(c2ncc3c(n2)CCNC3)CC1`, the PXC50 is less than 4 (MAX_EFFECT 6.802721088) and less than 4 (MAX_EFFECT 13.45794393).

Regarding `Cc1nc(N2CC[C@@H](O)C2)c2c3c(sc2n1)CCCC3`, the PXC50 (MAX_EFFECT 8.838383838) was less than 4 and the PXC50 (MAX_EFFECT 10.20408163) was less than 4.

Regarding `O=C(c1cnccn1)N1CCC(F)(F)C2(CCN(c3ccccn3)C2)C1` (stereo not given), the PXC50 by setting is: (MAX_EFFECT 7.962962963) less than 4; (MAX_EFFECT 7.981220657) less than 4.

Take `CC(=O)N1CCN(c2nc(C(F)(F)F)nc3sc(C)c(C)c23)CC1`: the PXC50 runs as follows: (MAX_EFFECT 7.310704961) less than 4; (MAX_EFFECT 8.093994778) less than 4.

In the case of `Cc1sc2nc(C(F)(F)F)nc(N3CCCN(C)CC3)c2c1C`, the PXC50 by setting is: (MAX_EFFECT 3.916449086) less than 4; (MAX_EFFECT 8.877284595) less than 4.

As to `Cc1nccn1CCCn1cncc1-c1ccc2c(c1)CC(C)N2C` (stereo not given), the PXC50 is, setting by setting: (MAX_EFFECT 28.57142857) less than 4; (MAX_EFFECT 43.36448598) less than 4.

In the case of `CC(O)CNc1nc(CN2CCCCC2)nc2sc3c(c12)CCCC3` (stereo not given), the PXC50 is less than 4 (MAX_EFFECT 8.108108108) and less than 4 (MAX_EFFECT 9.547738693).

Turning to `CN1CCC(CNC(=O)c2ccc3ccc(N4CCN(S(C)(=O)=O)CC4)n3c2)CC1`, the PXC50 reads like this: (BOTTOM 1.275548684, HILLSLOPE 2.230174864, MAX_EFFECT 66.02870813, TOP 65.69793646) 4.77; (BOTTOM -0.677256268, HILLSLOPE 1.919543897, MAX_EFFECT 70.20109689, TOP 75.47637091) 4.69.

For the compound `FC(F)(F)c1nc(N2CCCCCC2)nc2c1CCCCC2`, the PXC50 is less than 4 (MAX_EFFECT 4.325699746) and less than 4 (MAX_EFFECT 5.793450882).

Turning to `Cc1nnc(NCC2(c3ccccc3)CCC2)c(C#N)c1C`, the PXC50 runs as follows: (MAX_EFFECT 19.71830986) less than 4; (MAX_EFFECT 20.92592593) less than 4.

Turning to `Cc1nc(N2CCC(N)C2)c2ccsc2n1` (stereo not given), the PXC50 is, setting by setting: (MAX_EFFECT 4.663212435) less than 4; (MAX_EFFECT 6.914893617) less than 4.

For the compound `Cc1nc(NCCCO)c2c(-c3cccs3)csc2n1`, the PXC50 by setting is: (MAX_EFFECT 5.852417303) less than 4; (MAX_EFFECT 7.808564232) less than 4.

Take `Cc1cc(C)n(-c2nc(N3CCCC3)c3c4c(sc3n2)CCCC4)n1`: the PXC50 was less than 4 (MAX_EFFECT 18.42105263) and less than 4 (MAX_EFFECT 18.75).

As to `O=C(NCC1(O)CCC(F)(F)CC1)c1cc(=O)c2cc(O)ccc2o1`, the PXC50 was less than 4 (MAX_EFFECT 6.858054226) and less than 4 (MAX_EFFECT 7.869481766).

The compound `CN(C)CCNC(=O)c1ccc2ccc(N3CCN(S(C)(=O)=O)CC3)n2c1` returned a PXC50 (BOTTOM 0.033, HILLSLOPE 2.605738827, MAX_EFFECT 55.98086124, TOP 56.52145989) of 4.84 and a PXC50 (BOTTOM -2.072944034, HILLSLOPE 2.61914663, MAX_EFFECT 60.32906764, TOP 62.06864911) of 4.75.

With `Cn1ccnc1CN1CCC(F)(F)C2(CCN(c3cnccn3)C2)C1` (stereo not given), the PXC50 was less than 4 (MAX_EFFECT 2.816901408) and less than 4 (MAX_EFFECT 9.074074074).

(Values after ChEMBL document CHEMBL3988442, “University of Dundee, Small-Polar-MMV Screening Library” (2021).)
